# Experimental data: PubChem BioAssay (EPA / NIEHS)
# Where “and” joins values, the source holds several entries; their conditions need not be identical. Equal entries are not always repeated. A structure can be active in one record and inactive in another. Calls of active or inactive are those of the source. The calls were made as follows: active = hit-call score of the fitted dose curve at least 0.9, where 1 is the maximum; inactive = score below 0.9.
# How the values were obtained:
# Conditions in all cases: primary human HUVEC with PBMC; actives raise or lower the signal
# [1] = read-out: Interleukin-1 alpha (IL1a), IL1A (gene 3552); experiment: BSK_LPS_IL1a: BioMAP Diversity Plus: LPS Assay for Interleukin-1 alpha (IL1a) Biomarker Activity (AID 2283080)
# Procedure, shortened: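 ELISA read-out of IL-1 alpha from a human primary vascular co-culture (endothelium plus PBMC) under LPS, sampled 24 hours post-dosing. Activity was fitted in both directions relative to DMSO controls.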
# [2] = read-out: Monocyte Chemoattractant Protein-1 (MCP1), CCL2 (gene 6347); experiment: BSK_LPS_MCP1: BioMAP Diversity Plus: LPS Assay for Monocyte Chemoattractant Protein-1 (MCP1) Biomarker Activity (AID 2283081);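 as to AC50: secreted MCP-1 protein quantified by ELISA in culture supernatant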
# Procedure, shortened: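 Human endothelial–PBMC co-cultures were dosed with chemical, then LPS-driven MCP-1 levels were quantified by ELISA at 24 h. Activity in either direction was fitted versus DMSO negative control.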
# [3] = BSK_LPS_PGE2: BioMAP Diversity Plus: LPS Assay for Prostaglandin E2 (PGE2) Biomarker Activity (AID 2283082);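 as to AC50: secreted prostaglandin E2 measured by ELISA in LPS-stimulated co-culture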
# Procedure, shortened: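 LPS-activated HUVEC/PBMC co-culture; cmpd dosed, 24 h; PGE2 by ELISA; bidirectional fit vs DMSO; SRB (0.1%, TCA-fixed, 560 nm) in parallel plates for overt cytotox.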
# [4] = read-out: Macrophage colony-stimulating factor (MCSF), CSF1 (gene 1435); experiment: BSK_LPS_MCSF: BioMAP Diversity Plus: LPS Assay for Macrophage colony-stimulating factor (MCSF) Biomarker Activity (AID 2283083)
# Procedure, shortened: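 ELISA readout of M-CSF after 24 h compound exposure in a human endothelial/PBMC co-culture. Activity, in either direction, is fitted relative to DMSO vehicle.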
# [5] = read-out: Tissue Factor, F3 (gene 2152); experiment: BSK_LPS_TissueFactor: BioMAP Diversity Plus: LPS Assay for Tissue Factor Biomarker Activity (AID 2283084)
# Procedure, shortened: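 ELISA signal for cell-surface Tissue Factor (CD142) was read 24 h after compound dosing of an LPS-stimulated human endothelial–PBMC primary co-culture. Gain or loss of signal was scored relative to DMSO.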
# [6] = read-out: Tumor necrosis factor (Homo sapiens) (UniProt P01375); experiment: BSK_LPS_TNFa: BioMAP Diversity Plus: LPS Assay for Tumour Necrosis Factor alpha (TNFa) Biomarker Activity (AID 2283085);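 as to AC50: TNFa protein level quantified by ELISA in the co-culture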
# Procedure, shortened: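 Read-out is ELISA of TNFa in primary human endothelial cell–PBMC co-cultures at 24 h after compound. Activity in either direction was fitted against DMSO.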
# [7] = read-out: Vascular cell adhesion molecule 1 (VCAM1), VCAM1 (gene 7412); experiment: BSK_LPS_VCAM1: BioMAP Diversity Plus: LPS Assay for Vascular cell adhesion molecule 1 (VCAM1) Biomarker Activity (AID 2283086)
# Procedure, shortened: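 HUVEC + PBMC co-culture, LPS system; compound 24 h; VCAM-1 by ELISA; bidirectional fit vs DMSO control; parallel SRB (0.1%, TCA-fixed, 560 nm) for cytotoxicity.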
# [8] = read-out: CD38, CD38 (gene 952); experiment: BSK_SAg_CD38: BioMAP Diversity Plus: SAg Assay for CD38 Biomarker Activity (AID 2283087)
# Procedure, shortened: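 Human HUVEC plus PBMC co-culture stimulated with superantigen; CD38 measured by ELISA 24 h after chemical dosing. Fluorescence read-out, bidirectional fit against DMSO; cytotoxicity tracked in parallel by SRB and Alamar Blue.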
# [9] = read-out: CD40, CD40 (gene 958); experiment: BSK_SAg_CD40: BioMAP Diversity Plus: SAg Assay for CD40 Biomarker Activity (AID 2283088)
# Procedure, shortened: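 Compounds were dosed onto a human primary endothelial–PBMC co-culture, and after 24 h CD40 was quantified by ELISA using a fluorescence signal. Activity in either direction was fitted relative to DMSO.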
# [10] = read-out: CD69, CD69 (gene 969); experiment: BSK_SAg_CD69: BioMAP Diversity Plus: SAg Assay for CD69 Biomarker Activity (AID 2283089);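 as to AC50: cell surface CD69 protein quantified by ELISA with fluorescence detection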
# Procedure, shortened: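 Endothelial/PBMC co-culture; chemical added; 24 h incubation; CD69 ELISA with fluorescence detection; bidirectional fit vs DMSO.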
# Sequence of Tumor necrosis factor (Homo sapiens) (P01375 whole entry, looked up): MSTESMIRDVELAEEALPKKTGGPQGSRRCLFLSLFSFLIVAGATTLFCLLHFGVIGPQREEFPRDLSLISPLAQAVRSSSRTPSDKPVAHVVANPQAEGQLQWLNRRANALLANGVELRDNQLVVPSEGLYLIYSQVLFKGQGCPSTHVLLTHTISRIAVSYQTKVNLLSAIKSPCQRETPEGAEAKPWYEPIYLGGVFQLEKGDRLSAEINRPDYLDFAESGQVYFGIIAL
structure (smiles),measurement,setting,value
Cc1ccccc1O,outcome,[1],inactive
same,outcome,[2],inactive
same,AC50,[3],3.97 µM (active)
same,outcome,[4],inactive
same,outcome,[5],inactive
same,outcome,[6],inactive
same,outcome,[7],inactive
same,outcome,[8],inactive
same,outcome,[9],inactive
same,outcome,[10],inactive
CCC(C)(c1ccc(O)cc1)c1ccc(O)cc1,outcome,[1],inactive
same,outcome,[2],inactive
same,AC50,[3],13.3 µM (active)
same,AC50,[4],20 µM (active)
same,outcome,[5],inactive
same,outcome,[6],inactive
same,AC50,[7],20 µM (active)
same,AC50,[8],25.6 µM (active)
same,AC50,[9],20 µM (active)
same,AC50,[10],20 µM (active)
Clc1ccc(C(Cl)(Cl)Cl)cc1,outcome,[1],inactive
same,outcome,[2],inactive
same,outcome,[3],inactive
same,outcome,[4],inactive
same,outcome,[5],inactive
same,outcome,[6],inactive
same,outcome,[8],inactive
same,outcome,[9],inactive
same,outcome,[10],inactive
O=C(N[C@H]1CN2CCC1CC2)c1cc2ccoc2cn1,outcome,[1],inactive
same,outcome,[2],inactive
same,outcome,[3],inactive
same,outcome,[4],inactive
same,outcome,[5],inactive
same,outcome,[6],inactive
same,outcome,[7],inactive
same,outcome,[8],inactive
same,outcome,[9],inactive
same,outcome,[10],inactive
Cc1cc2c3c(c1)C(c1ccccc1)=N[C@@H](NC(=O)c1ccncc1)C(=O)N3CC2,AC50,[1],3.97 µM (active)
same,outcome,[2],inactive
same,outcome,[3],inactive
same,AC50,[4],4.6 µM (active)
same,outcome,[5],inactive
same,AC50,[6],7.3 µM (active)
same,AC50,[8],11.8 µM (active)
same,AC50,[9],20 µM (active)
same,AC50,[10],5.02 µM (active)
CCCCCCCCOC(=O)c1ccccc1C(=O)OCCCCCCCC,outcome,[1],inactive
same,outcome,[2],inactive
same,outcome,[3],inactive
same,outcome,[4],inactive
same,outcome,[5],inactive
same,outcome,[6],inactive
same,AC50,[8],11.2 µM (active)
same,outcome,[9],inactive
same,outcome,[10],inactive
COc1ccc(O)c(C(C)(C)C)c1,outcome,[2],inactive
same,AC50,[3],1.71 µM (active) and 2.48 µM (active) and 4.59 µM (active)
same,outcome,[4],inactive
same,outcome,[5],inactive
same,outcome,[6],inactive
same,outcome,[7],inactive
same,outcome,[8],inactive
same,AC50,[9],28.9 µM (active)
same,outcome,[9],inactive
same,outcome,[10],inactive
ClC1=C(Cl)[C@]2(Cl)[C@@H]3[C@@H](Cl)[C@H]4O[C@H]4[C@@H]3C1(Cl)C2(Cl)Cl,outcome,[1],inactive
same,outcome,[2],inactive
same,outcome,[3],inactive
same,outcome,[4],inactive
same,outcome,[5],inactive
same,AC50,[6],2.42 µM (active)
same,outcome,[7],inactive
same,AC50,[8],8.15 µM (active)
same,AC50,[9],11.6 µM (active)
same,outcome,[10],inactive
NS(=O)(=O)C(F)(F)C(F)(F)C(F)(F)C(F)(F)C(F)(F)C(F)(F)C(F)(F)C(F)(F)F,AC50,[1],32.1 µM (active) and 48.7 µM (active) and 52.2 µM (active)
same,AC50,[2],55.7 µM (active) and 57.3 µM (active)
same,outcome,[2],inactive
same,AC50,[3],52.2 µM (active) and 51.9 µM (active)
same,outcome,[3],inactive
same,AC50,[4],30.9 µM (active) and 54.9 µM (active) and 51.8 µM (active)
same,AC50,[5],44.6 µM (active)
same,outcome,[5],inactive
same,AC50,[6],28.6 µM (active) and 49.6 µM (active) and 49.3 µM (active)
same,AC50,[8],27.8 µM (active) and 43.8 µM (active) and 42.4 µM (active)
same,AC50,[9],27.7 µM (active) and 46.1 µM (active) and 45.8 µM (active)
same,AC50,[10],27.4 µM (active) and 40.8 µM (active) and 43.4 µM (active)
Cc1cccc([N+](=O)[O-])c1,outcome,[1],inactive
same,outcome,[2],inactive
same,outcome,[3],inactive
same,outcome,[4],inactive
same,outcome,[5],inactive
same,outcome,[6],inactive
same,outcome,[7],inactive
same,outcome,[8],inactive
same,outcome,[9],inactive
same,outcome,[10],inactive
O=C(O)C(F)(F)C(F)(F)C(F)(F)C(F)(F)C(F)(F)C(F)(F)C(F)(F)C(F)(F)C(F)(F)F,AC50,[2],33.2 µM (active) and 54.1 µM (active) and 54.5 µM (active)
same,AC50,[3],24.7 µM (active) and 39 µM (active)
same,outcome,[3],inactive
same,AC50,[4],58.7 µM (active) and 52.5 µM (active)
same,outcome,[4],inactive
same,AC50,[5],45.6 µM (active) and 50.6 µM (active)
same,outcome,[5],inactive
same,AC50,[6],54.1 µM (active) and 43.6 µM (active)
same,outcome,[6],inactive
same,AC50,[8],30.4 µM (active) and 53 µM (active) and 51.9 µM (active)
same,AC50,[9],32.3 µM (active) and 51.6 µM (active) and 44.6 µM (active)
same,AC50,[10],29.2 µM (active) and 46.9 µM (active) and 46.4 µM (active)
ClC1=C(Cl)[C@]2(Cl)[C@@H]3[C@@H]4C[C@@H]([C@H]5O[C@@H]45)[C@@H]3[C@@]1(Cl)C2(Cl)Cl,outcome,[1],inactive
same,outcome,[2],inactive
same,outcome,[3],inactive
same,outcome,[4],inactive
same,outcome,[5],inactive
same,AC50,[6],3.05 µM (active)
same,AC50,[8],14.4 µM (active)
same,AC50,[9],11.2 µM (active)
same,outcome,[10],inactive
ClC1=C(Cl)[C@]2(Cl)[C@@H]3[C@H]4C[C@H]([C@@H]5O[C@H]45)[C@@H]3[C@@]1(Cl)C2(Cl)Cl,outcome,[1],inactive
same,outcome,[2],inactive
same,outcome,[3],inactive
same,outcome,[4],inactive
same,outcome,[5],inactive
same,AC50,[6],4.16 µM (active)
same,outcome,[8],inactive
same,AC50,[9],8.47 µM (active)
same,outcome,[10],inactive
Cc1ccccc1CO[C@@H]1C[C@@]2(C(C)C)CC[C@]1(C)O2,outcome,[1],inactive
same,outcome,[2],inactive
same,outcome,[3],inactive
same,outcome,[4],inactive
same,outcome,[5],inactive
same,outcome,[6],inactive
same,outcome,[7],inactive
same,outcome,[8],inactive
same,outcome,[9],inactive
same,outcome,[10],inactive
CCCCCCCCCc1ccc(O)cc1,AC50,[1],22 µM (active)
same,AC50,[2],32.2 µM (active)
same,AC50,[3],7.76 µM (active)
same,AC50,[4],23.6 µM (active)
same,AC50,[5],31.3 µM (active)
same,AC50,[6],36.5 µM (active)
same,AC50,[8],15.9 µM (active)
same,AC50,[9],20.3 µM (active)
same,AC50,[10],22.7 µM (active)
